Among the data in PubChem BioAssay (EPA / NIEHS) are AC50 and outcome values, retold here.

Results filed as inconclusive are left out. Active and inactive are the calls of the source. Rule for the calls, unless noted: active = hit-call score of the fitted dose curve at least 0.9, where 1 is the maximum; inactive = score below 0.9.

As a reminder, the AC50 is the midpoint of the concentration-response curve, whichever way the signal moves.

Test [1] can be described thus: BSK_LPS_PGE2: BioMAP Diversity Plus: LPS Assay for Prostaglandin E2 (PGE2) Biomarker Activity (AID 2283082). The following applies: primary human HUVEC with PBMC; actives raise or lower the signal. Put shortly: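 PGE2 release measured by ELISA in an LPS-activated co-culture of human umbilical vein endothelial cells and peripheral blood mononuclear cells, read at 24 h post-dosing. DMSO served as baseline for bidirectional curve fitting.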

Read-out in test [2]: Macrophage colony-stimulating factor (MCSF), CSF1 (gene 1435)
Put plainly: BSK_LPS_MCSF: BioMAP Diversity Plus: LPS Assay for Macrophage colony-stimulating factor (MCSF) Biomarker Activity (AID 2283083). The following applies: primary human HUVEC with PBMC; actives raise or lower the signal. In short, it runs like this: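 Compound is added to a human vascular primary co-culture of umbilical vein endothelium and blood mononuclear cells. After 24 h, M-CSF is quantified by ELISA. Signal changes are fitted in both directions against DMSO.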

Read-out in test [3]: Tissue Factor, F3 (gene 2152)
Put plainly: BSK_LPS_TissueFactor: BioMAP Diversity Plus: LPS Assay for Tissue Factor Biomarker Activity (AID 2283084). Conditions: primary human HUVEC with PBMC; actives raise or lower the signal. Put shortly: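 In this co-culture system of umbilical vein endothelium with PBMC, stimulated with LPS, cell-surface CD142 is detected by ELISA at 24 h. Endpoint values derive from bidirectional fitting, DMSO serving as baseline.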

Read-out in test [4]: Tumor necrosis factor (Homo sapiens) (UniProt P01375)
Put plainly: BSK_LPS_TNFa: BioMAP Diversity Plus: LPS Assay for Tumour Necrosis Factor alpha (TNFa) Biomarker Activity (AID 2283085).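 For AC50: TNFa protein level quantified by ELISA in the co-culture.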 Conditions: primary human HUVEC with PBMC; actives raise or lower the signal. In short, it runs like this: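 TNFa was quantified by ELISA in LPS-activated co-cultures of human endothelial cells and PBMC, 24 h post-dosing. Both increases and decreases versus DMSO were fitted.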

Read-out in test [5]: Vascular cell adhesion molecule 1 (VCAM1), VCAM1 (gene 7412)
Put plainly: BSK_LPS_VCAM1: BioMAP Diversity Plus: LPS Assay for Vascular cell adhesion molecule 1 (VCAM1) Biomarker Activity (AID 2283086). Conditions: primary human HUVEC with PBMC; actives raise or lower the signal. In short, it runs like this:
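VCAM-1 quantified by ELISA in an LPS-activated co-culture of human endothelial cells and peripheral blood mononuclear cells, read 24 h post-treatment. Fitted in both directions versus DMSO; parallel SRB staining flags overt cytotoxicity.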

Read-out in another test: CD38, CD38 (gene 952)
Put plainly: BSK_SAg_CD38: BioMAP Diversity Plus: SAg Assay for CD38 Biomarker Activity (AID 2283087). The following applies: primary human HUVEC with PBMC; actives raise or lower the signal. Put shortly: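 CD38 quantified by ELISA (fluorescence) in a superantigen-activated endothelial cell–PBMC co-culture at 24 h post-dose. Activity fitted in both directions relative to DMSO; parallel SRB and Alamar Blue cytotoxicity read-outs.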

Read-out in another test: CD40, CD40 (gene 958)
Put plainly: BSK_SAg_CD40: BioMAP Diversity Plus: SAg Assay for CD40 Biomarker Activity (AID 2283088). Conditions: primary human HUVEC with PBMC; actives raise or lower the signal. In short, it runs like this:
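Fluorescence ELISA read-out of CD40 from umbilical vein endothelium plus peripheral blood mononuclear cells, sampled 24 h after dosing. Values come from bidirectional curve fitting with DMSO as baseline.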

Read-out in a further test: CD69, CD69 (gene 969)
Put plainly: BSK_SAg_CD69: BioMAP Diversity Plus: SAg Assay for CD69 Biomarker Activity (AID 2283089).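 For AC50: cell surface CD69 protein quantified by ELISA with fluorescence detection.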 The following applies: primary human HUVEC with PBMC; actives raise or lower the signal. In short, it runs like this:
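ELISA, fluorescence read-out: CD69 on human umbilical vein endothelial cell + PBMC co-culture, 24 h post-dosing. Gain or loss of signal fitted bidirectionally against DMSO baseline.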

Read-out in test [6]: Monocyte Chemoattractant Protein-1 (MCP1), CCL2 (gene 6347)
Put plainly: BSK_SAg_MCP1: BioMAP Diversity Plus: SAg Assay for Monocyte Chemoattractant Protein-1 (MCP1) Biomarker Activity (AID 2283090). Conditions: primary human HUVEC with PBMC; actives raise or lower the signal. In short, it runs like this:
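Values derive from bidirectional fitting of ELISA-measured MCP1 against DMSO controls. Readings were taken 24 h after dosing human vascular endothelial cells co-cultured with peripheral blood mononuclear cells under superantigen stimulation.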

Read-out in test [7]: E-selectin (Homo sapiens) (UniProt P16581)
Put plainly: BSK_SAg_Eselectin: BioMAP Diversity Plus: SAg Assay for Eselectin Biomarker Activity (AID 2283091). The following applies: primary human HUVEC with PBMC; actives raise or lower the signal. Put shortly:
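Primary human endothelial cells and peripheral blood mononuclear cells were co-cultured and exposed to chemical for 24 hours. E-selectin levels were then quantified by ELISA, with bidirectional curve fitting normalised to DMSO controls.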

Read-out in test [8]: Monokine induced gamma interferon (MIG), CXCL9 (gene 4283)
Put plainly: BSK_SAg_MIG: BioMAP Diversity Plus: SAg Assay for Monokine induced gamma interferon (MIG) Biomarker Activity (AID 2283092). The following applies: primary human HUVEC with PBMC; actives raise or lower the signal. In short, it runs like this: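 ELISA readout of MIG/CXCL9; primary human umbilical vein endothelial cells co-cultured with peripheral blood mononuclear cells; 24 h post-dose; gain/loss fit vs DMSO baseline.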

The nature of test [9]: BSK_SAg_PBMCCytotoxicity: PBMC Cytotoxicity Assessment in the BioMAP Diversity Plus: SAg Assay (AID 2283093).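 For AC50: PBMC superantigen activated with SEB plus TSST-1 one hour after compound addition.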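 Note: fitted both ways against DMSO so a hit may be loss or gain of signal.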 The following applies: primary human HUVEC with PBMC. Put shortly:
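PBMC viability by Alamar Blue reduction, fluorescence read at 546/580 nm after 6 h dye exposure. Cells were dosed 1 h before SEB plus TSST-1 activation (20 ng/mL final each), then held 90 h; endothelial/PBMC human co-culture.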

Read-out in test [10]: Interleukin-8 (IL8), CXCL8 (gene 3576)
Put plainly: BSK_SAg_IL8: BioMAP Diversity Plus: SAg Assay for Interleukin-8 (IL8) Biomarker Activity (AID 2283094). The following applies: primary human HUVEC with PBMC; actives raise or lower the signal. In short, it runs like this: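 ELISA readout of IL-8 from a superantigen-activated endothelial/PBMC primary human co-culture, taken 24 h post-dosing and fitted in both directions against DMSO; parallel SRB total-protein staining flags overt cytotoxicity.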

Test [11] is described as follows: BSK_SAg_Proliferation: Cell Proliferation Assessment in the BioMAP Diversity Plus: SAg Assay (AID 2283095).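 Note: relative cell number as total protein by SRB absorbance in sub-confluent culture.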 Conditions: primary human HUVEC with PBMC. Put shortly: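 Relative cell number in the endothelial cell/PBMC co-culture was quantified at 96 h by SRB staining (0.1% SRB, 10% TCA fixation, read at 560 nm). Curves were fitted in both directions relative to DMSO baseline.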

Test [12] in a line: BSK_SAg_SRB: Viability Assessment in the BioMAP Diversity Plus: SAg Assay (AID 2283096).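 Note: cells read one day after compound addition; hits may be either gain or loss of signal compared with DMSO.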 The following applies: primary human HUVEC with PBMC. In short, it runs like this:
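Compounds were added to a human vascular co-culture of umbilical vein endothelium and PBMC. After 24 h, parallel cultures were fixed with 10% TCA, stained with 0.1% sulforhodamine B and read at 560 nm. Gain or loss of signal was fitted relative to DMSO.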

For test [13], the target named is human CYP1A2, CYP1A2 (gene 1544) (UniProt P05177). Put plainly: NVS_ADME_hCYP1A2: NovaScreen (NVS) CYP450-related Enzyme Activity (ADME) Assay for human CYP1A2 (AID 2283102; active = hit-call score of the fitted dose curve at least 0.9, where 1 is the maximum;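 note: fluorescence from turnover of a fluorogenic substrate by recombinant insect-cell CYP1A2; potency for inhibition since loss of fluorescence marks reduced CYP1A2 activity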). Put shortly: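 Compounds were tested at 10 uM in duplicate against recombinant CYP1A2 produced in insect cells. Enzyme activity was measured by fluorescence 0.5 h after dosing, with loss of signal versus acetonitrile control. Active compounds were re-tested in concentration series.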

The target in test [14] is human CYP2A6, CYP2A6 (gene 1548) (UniProt P11509). Put plainly: NVS_ADME_hCYP2A6: NovaScreen (NVS) CYP450-related Enzyme Activity (ADME) Assay for human CYP2A6 (AID 2283099; active = hit-call score of the fitted dose curve at least 0.9, where 1 is the maximum). In short, it runs like this:
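Recombinant human CYP2A6 from insect cells was incubated with chemical for 0.5 h and activity read by fluorescence. Single-concentration duplicates at 10 uM preceded concentration-response testing to 20 uM, with activity referenced to acetonitrile.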

Test [15] has as its target human CYP1A1, CYP1A1 (gene 1543) (UniProt P04798). Put plainly: NVS_ADME_hCYP1A1: NovaScreen (NVS) CYP450-related Enzyme Activity (ADME) Assay for human CYP1A1 (AID 2283100; active = hit-call score of the fitted dose curve at least 0.9, where 1 is the maximum). In short, it runs like this:
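Compounds first went through duplicate single-concentration testing at 10 uM against purified CYP1A1. Those passing a threshold such as 30% inhibition entered singleton dose-response, highest concentration 20 uM. Signal was fluorescence measured after 1 hour.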

The target of test [16] is human CYP2B6, CYP2B6 (gene 1555) (UniProt P20813). Put plainly: NVS_ADME_hCYP2B6: NovaScreen (NVS) CYP450-related Enzyme Activity (ADME) Assay for human CYP2B6 (AID 2283101; active = hit-call score of the fitted dose curve at least 0.9, where 1 is the maximum). In short, it runs like this:
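Fluorescence-based enzyme activity of recombinant human CYP2B6, measured 1 h post-dose against acetonitrile vehicle baseline. Screened at a single concentration of 10 uM in duplicate before concentration-response follow-up.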

Sequence of Tumor necrosis factor (Homo sapiens) (P01375 whole entry, looked up): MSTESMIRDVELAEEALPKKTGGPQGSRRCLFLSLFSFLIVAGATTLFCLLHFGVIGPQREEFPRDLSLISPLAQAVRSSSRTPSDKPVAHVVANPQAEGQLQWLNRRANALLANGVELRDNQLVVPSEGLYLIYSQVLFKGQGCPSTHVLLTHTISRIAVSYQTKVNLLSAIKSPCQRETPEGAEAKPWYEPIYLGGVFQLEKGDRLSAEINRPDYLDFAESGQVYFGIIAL
Sequence of E-selectin (Homo sapiens) (P16581 whole entry, looked up): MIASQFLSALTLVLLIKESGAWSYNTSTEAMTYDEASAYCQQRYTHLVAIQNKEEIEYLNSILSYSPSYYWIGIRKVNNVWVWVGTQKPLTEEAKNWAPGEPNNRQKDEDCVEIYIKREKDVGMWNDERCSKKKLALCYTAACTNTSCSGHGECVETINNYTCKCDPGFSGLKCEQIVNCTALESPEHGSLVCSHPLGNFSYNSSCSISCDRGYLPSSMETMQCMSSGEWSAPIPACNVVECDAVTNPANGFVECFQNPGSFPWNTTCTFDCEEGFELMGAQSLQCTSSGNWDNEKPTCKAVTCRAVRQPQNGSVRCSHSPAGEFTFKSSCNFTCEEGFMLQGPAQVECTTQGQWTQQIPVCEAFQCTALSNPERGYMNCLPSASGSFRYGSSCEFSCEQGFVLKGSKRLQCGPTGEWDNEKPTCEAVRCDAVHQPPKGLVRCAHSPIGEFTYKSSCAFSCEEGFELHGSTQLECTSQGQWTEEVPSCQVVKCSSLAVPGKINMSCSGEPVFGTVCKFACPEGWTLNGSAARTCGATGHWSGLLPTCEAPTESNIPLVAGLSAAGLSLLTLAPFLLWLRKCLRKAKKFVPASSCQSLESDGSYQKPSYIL
Sequence of human CYP1A2, CYP1A2 (gene 1544) (P05177 whole entry, looked up): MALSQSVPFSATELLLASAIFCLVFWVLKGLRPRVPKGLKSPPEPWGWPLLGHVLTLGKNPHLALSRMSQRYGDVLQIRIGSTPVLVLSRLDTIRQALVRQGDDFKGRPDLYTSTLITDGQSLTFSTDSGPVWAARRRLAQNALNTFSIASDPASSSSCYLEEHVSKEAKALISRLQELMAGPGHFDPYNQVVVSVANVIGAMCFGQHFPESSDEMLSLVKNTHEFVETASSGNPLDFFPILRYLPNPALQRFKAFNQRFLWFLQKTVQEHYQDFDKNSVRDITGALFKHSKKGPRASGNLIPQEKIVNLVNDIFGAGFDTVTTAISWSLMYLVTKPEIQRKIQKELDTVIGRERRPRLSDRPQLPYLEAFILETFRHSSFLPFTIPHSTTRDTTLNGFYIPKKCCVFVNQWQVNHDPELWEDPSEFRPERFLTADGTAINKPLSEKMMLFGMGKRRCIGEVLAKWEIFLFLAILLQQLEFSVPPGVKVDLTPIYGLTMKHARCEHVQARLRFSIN
Sequence of human CYP1A1, CYP1A1 (gene 1543) (P04798 whole entry, looked up): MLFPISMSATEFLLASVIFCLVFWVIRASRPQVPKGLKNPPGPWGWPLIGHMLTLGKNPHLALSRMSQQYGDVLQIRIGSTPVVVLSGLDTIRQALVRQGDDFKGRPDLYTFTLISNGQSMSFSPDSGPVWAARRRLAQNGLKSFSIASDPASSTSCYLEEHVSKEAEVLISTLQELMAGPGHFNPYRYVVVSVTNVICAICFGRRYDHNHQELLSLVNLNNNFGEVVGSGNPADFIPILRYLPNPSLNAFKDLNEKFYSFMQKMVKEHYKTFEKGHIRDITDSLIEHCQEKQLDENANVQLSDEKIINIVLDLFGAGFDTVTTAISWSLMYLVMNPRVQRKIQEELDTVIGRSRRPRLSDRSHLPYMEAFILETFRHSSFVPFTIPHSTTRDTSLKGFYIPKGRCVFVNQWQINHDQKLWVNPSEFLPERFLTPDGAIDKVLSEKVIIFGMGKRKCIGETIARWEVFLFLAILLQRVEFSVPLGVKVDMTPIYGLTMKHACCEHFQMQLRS
Sequence of human CYP2B6, CYP2B6 (gene 1555) (P20813 whole entry, looked up): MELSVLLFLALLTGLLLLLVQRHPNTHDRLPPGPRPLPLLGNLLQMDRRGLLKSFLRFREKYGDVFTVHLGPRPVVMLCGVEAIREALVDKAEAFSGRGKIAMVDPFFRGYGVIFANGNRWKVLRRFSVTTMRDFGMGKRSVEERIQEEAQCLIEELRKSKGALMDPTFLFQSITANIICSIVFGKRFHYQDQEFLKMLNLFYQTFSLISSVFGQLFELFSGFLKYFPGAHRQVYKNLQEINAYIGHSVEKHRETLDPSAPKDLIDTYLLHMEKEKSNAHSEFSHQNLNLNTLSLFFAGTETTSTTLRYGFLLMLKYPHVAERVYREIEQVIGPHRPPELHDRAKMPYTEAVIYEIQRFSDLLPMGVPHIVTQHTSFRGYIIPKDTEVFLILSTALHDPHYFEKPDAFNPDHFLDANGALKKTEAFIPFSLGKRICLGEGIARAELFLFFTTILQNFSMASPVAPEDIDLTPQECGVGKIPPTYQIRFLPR
Sequence of human CYP2A6, CYP2A6 (gene 1548) (P11509 whole entry, looked up): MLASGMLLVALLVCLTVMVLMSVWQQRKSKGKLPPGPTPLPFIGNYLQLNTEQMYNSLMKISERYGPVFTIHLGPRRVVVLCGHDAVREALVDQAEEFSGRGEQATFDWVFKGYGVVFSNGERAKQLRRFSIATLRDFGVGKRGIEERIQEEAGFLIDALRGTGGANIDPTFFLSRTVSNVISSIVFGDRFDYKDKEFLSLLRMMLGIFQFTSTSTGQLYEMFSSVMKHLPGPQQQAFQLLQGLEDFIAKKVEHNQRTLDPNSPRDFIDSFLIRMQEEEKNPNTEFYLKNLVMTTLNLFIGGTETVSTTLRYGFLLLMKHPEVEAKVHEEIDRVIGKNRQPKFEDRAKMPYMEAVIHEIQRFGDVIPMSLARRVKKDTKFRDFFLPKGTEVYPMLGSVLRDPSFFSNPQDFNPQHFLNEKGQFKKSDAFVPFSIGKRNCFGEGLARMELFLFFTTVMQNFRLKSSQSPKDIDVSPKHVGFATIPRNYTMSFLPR

Regarding `CCCCOC(=O)c1ccccc1C(=O)OCc1ccccc1`, the AC50 was 8.72 µM (active) in test [1]; 10.7 µM (active) in test [5]; 20 µM (active) in [10]; 20 µM (active) in [11]; 10.8 µM (active) in test [12]; 6.71 µM (active) in test [13]. Besides, the outcome in test [2] was “inactive”; in test [3], “inactive”; in test [4] it was “inactive”; with CD38, CD38 (gene 952) it was “inactive”; with CD40, CD40 (gene 958), “inactive”; with CD69, CD69 (gene 969) it was “inactive”. Besides, the outcome in test [6], in [7], in [8] and in test [9] was inactive.
As to `[Cl-].[Cl-].[Hg+2]`, the result in test [1], in test [6], in test [8] and in test [10] was inactive. In addition, the AC50 was 31.7 µM (active) in test [2]; 32.9 µM (active) in [3]; 33 µM (active) in test [4]; 28.2 µM (active) in test [5]; 36.6 µM (active) with CD38, CD38 (gene 952); 32 µM (active) with CD40, CD40 (gene 958). For the same compound, the AC50 was 36.8 µM (active) in the test with CD69, CD69 (gene 969); 20 µM (active) in test [7]; 31 µM (active) in [9]; 22.7 µM (active) in [11]; 14.8 µM (active) in test [14]; 14.3 µM (active) in test [15]. Moreover, the AC50 is 9.16 µM (active) in test [16] and 0.998 µM (active) in [13].
Turning to `Oc1ccc2ccc3cccc4ccc1c2c34`, the AC50 was 4.03 µM (active) in [1]; 30.4 µM (active) in test [2]; 34.4 µM (active) in test [3]; 33 µM (active) in test [4]; 35.3 µM (active) in [5]; 16.5 µM (active) with CD38, CD38 (gene 952). For the same compound, the AC50 in the test with CD40, CD40 (gene 958) is 23.3 µM (active); with CD69, CD69 (gene 969), 31.9 µM (active); in [6], 29.5 µM (active); in [7], 30.7 µM (active); in test [8], 36.7 µM (active); in test [9], 8.38 µM (active). The AC50 in [10] is 36.1 µM (active); in test [11], 6.09 µM (active); in test [12], 30.4 µM (active); in test [15], 2.84 µM (active); in test [13] it was 0.275 µM (active).
